The values below come from the supplement of paper PMC7366291.

The structures appear in SMILES notation. Structures can show the parent of a compound that is named as a salt. ± gives the standard deviation or the standard deviation of the averaged measurements.

Settings in all cases: 25 µM; exposure: 24-48 hpf
The test system of assay [1] is Danio rerio Tg(wt1b:EGFP) embryo, pronephros. Description: glomerular separation, fold change vs DMSO control; higher = glomeruli further apart (abnormal). The gist of the method:
(§1)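 Dechorionated Tg(wt1b:EGFP) zebrafish embryos were incubated at 28.5°C from 24 to 48 hpf with 25 μM compound in HEPES-buffered E3 containing 0.5% DMSO and 0.003% PTU. Distances and angles between 16 manually set points on maximum projections of dorsal pronephros images were measured in Fiji, with values over 2 SD from the feature mean excluded. Each feature is a fold change relative to the mean of same-day DMSO-treated embryos.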

Assay [2] shares this test system. Nature of the assay: glomerular width (mean of left and right), fold change vs DMSO control; higher = wider glomerulus. The procedure, abridged: as §1
Assay [3] has the same test system. Nature of the assay: fraction of imaged embryos annotated as normal kidney; higher = less nephrotoxic; extreme values may be limits of the assay. The procedure, abridged: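 Embryos of the Tg(wt1b:EGFP) zebrafish line were dechorionated and held in 12-well plates with 25 μM compound in 0.5% DMSO and 5 mM HEPES-buffered E3 containing 0.003% PTU, from 24 to 48 hpf at 28.5°C. Larvae were then anaesthetised with tricaine, set dorsal side up in agarose-filled 96-well plates, and their pronephroi imaged by widefield fluorescence at 470 nm over 10 z-slices. Each value is the fraction of embryos per treatment placed in the normal-kidney category after manual annotation of maximum projections.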

Assay [4] shares this test system. Description: pronephric angle neck segment to proximal convoluted tubule (mean of left and right), fold change vs DMSO control; higher = larger pronephric angle. The procedure, abridged:
as §1

Compound `C[C@]12Cc3c[nH]nc3C[C@@H]1CC[C@@H]1[C@@H]2CC[C@@]2(C)[C@H]1CC[C@]2(C)O` [Stanozolol] came in with a glomerular separation in assay [1] of 1.31 ± 0.44. In assay [2], this compound had a glomerular width of 1.03 ± 0.076. Also, in assay [3], the “fraction of imaged embryos annotated as normal kidney” value (“fraction of imaged embryos annotated” below) came out at 0.75. Besides, in assay [4], the “pronephric angle neck segment” value was 1.01 ± 0.085.
The like results for `O=P1(NCCCl)OCCCN1CCCl` (stereo unspecified) [Ifosfamide] were, in that order, 1.05 ± 0.39, 0.999 ± 0.045, 0.833 and 1.06 ± 0.023.
Consider `C#C[C@]1(O)CC[C@H]2[C@@H]3CCC4=CC(=O)CCC4=C3C=C[C@@]21CC` [Gestrinone], for which, in assay [1], the glomerular separation came out at 1.64 ± 0.91. For the same compound, the glomerular width in assay [2] was 1.119 ± 0.0059. For the same compound, in assay [3], the “fraction of imaged embryos annotated” value came out at 0.417. Further, the “pronephric angle neck segment” value in assay [4] stood at 1.03 ± 0.038.
The corresponding values for `C[C@]12CCC(=O)C=C1CC[C@@H]1[C@@H]2C(=O)C[C@]2(C)C(=O)CC[C@@H]12` [Adrenosterone] are 0.651 ± 0.16, 1.005 ± 0.0024, 1 and 0.958 ± 0.021.
The like results for `C[C@]12CC[C@@H]3c4ccc(OC(=O)N(CCCl)CCCl)cc4CC[C@H]3[C@@H]1CC[C@@H]2O` [Estramustine] were, in that order, 2.15 ± 0.79, 0.792 ± 0.018, 0.333 and 1.1 ± 0.03.
The like results for `CC[N+]1(C)CCCC(OC(=O)C(O)(c2ccccc2)c2ccccc2)C1` (stereo unspecified) [Pipenzolate bromide] were, in that order, 0.89 ± 0.28, 1.051 ± 0.0016, 0.909 and 0.981 ± 0.037.
`C[C@@H]1CC[C@H]2[C@@H](C)C(=O)O[C@@H]3O[C@@]4(C)CC[C@@H]1[C@]32OO4` [Artemisinin] came in with a glomerular separation in assay [1] of 0.996 ± 0.38. This compound yielded a glomerular width in assay [2] of 0.9517 ± 0.0011. The “fraction of imaged embryos annotated” value in assay [3] is 1. Moreover, in assay [4], the “pronephric angle neck segment” value was 1.05 ± 0.054.
The corresponding values for `CCC1(C)CC(=O)NC(=O)C1` [Bemegride] are 0.891 ± 0.28, 0.997 ± 0.013, 0.75 and 0.968 ± 0.027.
The like results for `CCN(C(C)=O)c1cccc(-c2ccnc3c(C#N)cnn23)c1` [Zaleplon] were, in that order, 0.976 ± 0.47, 0.943 ± 0.034, 0.833 and 1.03 ± 0.027.
Regarding `C[C@@H]1CN([C@H]2CC[C@](C#N)(c3ccc(F)cc3)CC2)CC[C@]1(C(=O)O)c1ccccc1` [Levocabastine hydrochloride], in assay [1], the glomerular separation turned out to be 1.19 ± 0.32. The compound also had a glomerular width in assay [2] of 1.06 ± 0.034. The “fraction of imaged embryos annotated” value in assay [3] was determined as 0.917. In assay [4], the “pronephric angle neck segment” value worked out at 0.959 ± 0.011.
The like results for `CN1[C@@H]2CC[C@H]1C[C@@H](OC(=O)C(CO)c1ccccc1)C2` (stereo partly specified) [Atropine sulfate monohydrate] were, in that order, 1.25 ± 0.3, 1.04 ± 0.011, 1 and 1 ± 0.063.
In turn, `C[C@]12CC[C@H]3[C@@H](CCC4=CC(=O)CC[C@@H]43)[C@@H]1CC[C@@H]2O` [Nandrolone] had a glomerular separation in assay [1] of 1.02 ± 0.42. In assay [2], this compound showed a glomerular width of 0.8978 ± 0.0049. Further, the “fraction of imaged embryos annotated” value in assay [3] is 0.833. Also, in assay [4], the “pronephric angle neck segment” value came to 0.95 ± 0.015.
The like results for `NCCCNCCSP(=O)(O)O` [Amifostine] were, in that order, 0.91 ± 0.29, 1.04 ± 0.037, 0.833 and 1.02 ± 0.074.
The compound `CC(=O)O[C@H]1CC[C@@]2(C)C(=CC[C@@H]3[C@@H]2CC[C@]2(C)C(=O)CC[C@@H]32)C1` [Dehydroisoandosterone 3-acetate] came in with a glomerular separation in assay [1] of 1.13 ± 0.35. Besides, the glomerular width in assay [2] was 0.896 ± 0.056. Moreover, the “fraction of imaged embryos annotated” value in assay [3] came to 0.917. Besides, in assay [4], the “pronephric angle neck segment” value is 1.02 ± 0.043.
Consider `COc1ccc(CCN)cc1OC` [Homoveratrylamine], for which the glomerular separation in assay [1] worked out at 1.13 ± 0.38. In addition, the glomerular width in assay [2] came to 0.994 ± 0.012. The “fraction of imaged embryos annotated” value in assay [3] stood at 0.75. For the same compound, the “pronephric angle neck segment” value in assay [4] came to 0.972 ± 0.021.
`CN(C)C(=O)Oc1cccc([N+](C)(C)C)c1` [Neostigmine bromide] yielded a glomerular separation in assay [1] of 0.984 ± 0.28. The compound also gave a glomerular width in assay [2] of 0.859 ± 0.034. Also, the “fraction of imaged embryos annotated” value in assay [3] stood at 0.667. The “pronephric angle neck segment” value in assay [4] is 1.09 ± 0.053.
Take `COc1ccc(CN2CCNCC2)c(OC)c1OC` [Trimetazidine dihydrochloride]: the glomerular separation in assay [1] stood at 0.91 ± 0.3. This compound displayed a glomerular width in assay [2] of 0.96 ± 0.014. In addition, the “fraction of imaged embryos annotated” value in assay [3] came out at 0.917. The “pronephric angle neck segment” value in assay [4] is 0.982 ± 0.044.
As to `O=C(NCNC(=O)NC1C(=O)NC(=O)N1CO)NC1C(=O)NC(=O)N1CO` (stereo unspecified) [Imidurea], the glomerular separation in assay [1] was 0.876 ± 0.2. In assay [2], the glomerular width is 1.008 ± 0.01. Also, in assay [3], the “fraction of imaged embryos annotated” value is 0.833. For the same compound, the “pronephric angle neck segment” value in assay [4] worked out at 1.058 ± 0.0052.
In assay [1], `CCCC(C)(COC(N)=O)COC(=O)NC(C)C` (stereo unspecified) [Carisoprodol] showed a glomerular separation of 0.877 ± 0.24. For the same compound, the glomerular width in assay [2] was found to be 1.14 ± 0.026. Further, the “fraction of imaged embryos annotated” value in assay [3] was found to be 1. Further, the “pronephric angle neck segment” value in assay [4] was 0.938 ± 0.022.
The corresponding values for `C[N+](C)(C)CCCCCCCCCC[N+](C)(C)C` [Decamethonium bromide] are 1.04 ± 0.55, 1.01 ± 0.041, 0.727 and 1.02 ± 0.021.
The corresponding values for `CN1[C@@H]2CC[C@H]1C[C@@H](OC(=O)[C@H](CO)c1ccccc1)C2` [Hyoscyamine (L)] are 0.956 ± 0.51, 1.06 ± 0.03, 0.75 and 0.999 ± 0.012.
The like results for `NCC(O)c1ccc(O)cc1` (racemic) [(+,-)-Octopamine hydrochloride] were, in that order, 0.97 ± 0.66, 0.94 ± 0.042, 0.909 and 0.987 ± 0.059.
In the case of `CC(C)CC(N(C)C)C1(c2ccc(Cl)cc2)CCC1` (stereo unspecified) [Sibutramine hydrochloride], in assay [1], the glomerular separation was 0.986 ± 0.37. Besides, the glomerular width in assay [2] stood at 0.995 ± 0.021. In addition, in assay [3], the “fraction of imaged embryos annotated” value was determined as 0.417. The “pronephric angle neck segment” value in assay [4] turned out to be 1.08 ± 0.054.
The corresponding values for `CCOC(=O)c1cncn1[C@H](C)c1ccccc1` [Etomidate] are 0.978 ± 0.27, 0.949 ± 0.067, 0.833 and 1.03 ± 0.011.
In turn, `NC(=O)OCCCc1ccccc1` [Phenprobamate] came in with a glomerular separation in assay [1] of 0.999 ± 0.4. Besides, the glomerular width in assay [2] stood at 1.03 ± 0.022. Also, the “fraction of imaged embryos annotated” value in assay [3] was determined as 0.75. For the same compound, the “pronephric angle neck segment” value in assay [4] was 1.01 ± 0.05.
The like results for `C=C(C)[C@@H]1[C@H]2OC(=O)[C@@H]1[C@]1(O)C[C@H]3O[C@]34C(=O)O[C@H]2[C@]14C` [Picrotoxinin] were, in that order, 1.19 ± 0.57, 0.973 ± 0.011, 0.917 and 1.01 ± 0.03.
The corresponding values for `CC(NC(C)(C)C)C(=O)c1cccc(Cl)c1` (stereo unspecified) [Bupropion hydrochloride] are 0.797 ± 0.2, 1.026 ± 0.0015, 1 and 1.03 ± 0.011.
Consider `C#C[C@]1(O)CC[C@H]2[C@@H]3CCC4=CC(=O)CC[C@]4(C)[C@H]3CC[C@@]21C` [Ethisterone], for which the glomerular separation in assay [1] was 0.918 ± 0.23. The glomerular width in assay [2] was 1.06 ± 0.071. Also, the “fraction of imaged embryos annotated” value in assay [3] amounted to 0.909. In addition, the “pronephric angle neck segment” value in assay [4] worked out at 1.065 ± 0.002.
For the compound `c1ccc2nc(N3CCNCC3)ccc2c1` [Quipazine dimaleate salt], the glomerular separation in assay [1] was determined as 1.09 ± 0.53. The glomerular width in assay [2] was 1.01 ± 0.04. Moreover, the “fraction of imaged embryos annotated” value in assay [3] is 0.75. In addition, in assay [4], the “pronephric angle neck segment” value worked out at 1.022 ± 0.0046.
